Screening data (PubChem BioAssay)
USP17 inh = blocks human USP17 ubiquitin-rhodamine cleavage; A8MUK1; purified USP17, Ub-rhodamine cleavage fluorescence, 3 h; inhibition, % at 50 µM; actives 6.5% (n = 47,000); AID 1645855
USP10 block = blocks human USP10 ubiquitin-rhodamine cleavage. actives 1.1% (n = 47,000). AID 1645856. Q14694. purified USP10, Ub-rhodamine fluorescence, 60 min. inhibition, % at 20 µM
UCHL1 inh = blocks human UCHL1 ubiquitin-rhodamine cleavage; inhibition, % at 20 µM; AID 1645859; purified UCHL1, Ub-rhodamine cleavage fluorescence; P09936; actives 0.2% (n = 47,000)
USP30 block = blocks human USP30 ubiquitin-rhodamine cleavage; Q70CQ3; purified USP30, Ub-rhodamine cleavage fluorescence; inhibition, % at 25 µM; actives 5.3% (n = 47,000)
USP8 inh = human USP8 deubiquitinase inhibition | AID 1645853 | actives 4.2% (n = 47,000) | inhibition, % at 20 µM | P40818 | purified USP8, Ub-rhodamine cleavage fluorescence, 30 min
USP7 block = human USP7 deubiquitinase inhibition; Q93009; purified USP7, Ub-rhodamine cleavage fluorescence; inhibition, % at 20 µM; actives 0.3% (n = 47,000); AID 1645854
Active calls of the source: *; / = no result shown. Compounds with a hit are over-represented: about 12% of the library has one in this group of screens. Cut-off read from the data, not from the text of the source: active = inhibition above about 30%; inactive = the rest.

SMILES	USP17 inh	USP10 block	UCHL1 inh	USP30 block	USP8 inh	USP7 block
Cc1ccc(COC(=O)C2CCN(C3=NS(=O)(=O)c4ccccc43)CC2)cc1	0	2	1	-16	0	-2
O=C(CSc1nnc(CNC(=O)c2ccccc2F)o1)Nc1ccc(OC(F)(F)F)cc1	63*	4	1	32*	6	-4
O=C(Nc1nnc(-c2ccc(Br)cc2)o1)C(c1ccccc1)c1ccccc1	6	17	1	17	13	8
COc1ccc(S(=O)(=O)c2c(C)c(C)n(C(C)C)c2NC(=O)c2ccccc2F)cc1	31*	0	1	-13	-32	3
CC(C)CN1CC(=O)N2C(c3cccc4ccccc34)c3[nH]c4ccccc4c3C[C@@H]2C1=O (some centres undefined)	-28	-3	-6	-91	0	-6
O=C1Nc2cc(C(=O)N3CCN(c4ccccn4)CC3)ccc2N2CCCCC12 (centres undefined)	-2	-3	1	-11	-18	-2
COc1ccccc1/C=C/C(=O)NC(Cc1ccccc1)c1nc2ccccc2[nH]1 (centres undefined)	45*	-6	6	-89	92*	-4
COc1ccc(CCNC(=O)C2CCCN(S(=O)(=O)N3CCC(C)CC3)C2)c(OC)c1 (centres undefined)	17	1	0	33*	11	0
O=C1CC(=O)CC(c2ccc3c(c2)OCO3)C1	12	1	0	0	7	-2
Cc1ccc(S(=O)(=O)CCc2nc(-c3ccc(N4CCC(C)CC4)cc3)no2)cc1	/	0	2	45*	26	14
CC1CCN(S(=O)(=O)N2CCCC(C(=O)NCCN3CCCC3)C2)CC1 (centres undefined)	-7	-9	-2	-17	0	-5
CCc1ccc(CNC(=O)C2CCN(c3cnc4nccnc4c3)CC2)cc1	-82	-3	-34	-335	-68	-31
CCOc1ccc(CC(=O)Nc2cc(N3CCCS3(=O)=O)ccc2C)cc1	8	8	-1	43*	2	2
C[C@H](NC(=O)c1ccc(Cl)cc1Cl)C(=O)NCc1ccco1	-6	3	-1	-2	-3	-7
Cc1nc(-c2cccc(NC(=O)c3ccccc3F)c2)no1	2	4	0	0	-2	0
Cc1noc(C2(NC(=O)Nc3cccc(F)c3)CCCCC2)n1	10	1	4	/	1	1
O=C(CSc1nnc(C2COc3ccccc3O2)o1)N1CCCc2ccccc21 (centres undefined)	-18	8	1	27	-14	-5
Cc1nn(-c2cccc(F)c2)c2c1C(C(=O)c1ccc(Cl)s1)CC(=O)N2 (centres undefined)	23	3	0	50*	-13	-22
CC12CCc3occc3C1CCC13CC(CCC12)C(O)(CO)C3 (centres undefined)	8	-9	-9	-15	-31	-7
Cc1cccc(-c2noc(Cn3c(=O)[nH]c4cc5c(cc4c3=O)OCO5)n2)c1	16	20	-2	-85	55*	2
Cc1ccc(NC(=O)c2cnc3ccccc3n2)cc1Cl	2	-2	0	-162	65*	-2
COc1cccc(CNC(=O)c2ccccc2OCc2ccccc2)c1	31*	18	7	41*	10	-18
CC(C)Cn1c(CNC(=O)Cc2ccccc2)nc2ccccc21	-8	1	-1	0	1	-5
CC(NC(=O)c1cccc(N2C(=O)CCS2(=O)=O)c1)c1ccccc1 (centres undefined)	0	1	-2	-4	0	-2
CC(C)CCn1c(=O)c2ccccc2n2c(CCC(=O)NCc3ccccc3Cl)nnc12	-1	-7	-1	-12	19	-62
COc1ccc(C2=C(NCCc3ccc(S(N)(=O)=O)cc3)c3ccccc3C2=O)cc1	12	6	0	49*	11	6
Cc1ccc(N2CC(c3nc4ccccc4n3CCCOc3ccccc3)CC2=O)cc1 (centres undefined)	60*	14	7	56*	24	7
O=C(NCc1ccc(Cl)cc1)c1ccc(N2CCCS2(=O)=O)cc1	64*	13	2	17	7	10
Cc1ccc2nc(C3CN(S(=O)(=O)c4cccc(Cl)c4)C3)[nH]c2c1	-22	-3	1	-28	-110	4
COc1cc(-c2cc(-c3ccccc3Br)nc(N)c2C#N)cc(OC)c1OC	-7	5	3	-40	-19	3
